# Compound activity (PubChem BioAssay)
# FBW7 act – FBW7 E3 ligase activators, primary screen, biochemical, AlphaScreen, human. F-box/WD repeat-containing protein 7 (Homo sapiens), Q969H0. AlphaScreen FBW7–phospho-cyclin E peptide binding, activator screen. normalized activity (activation), % at 26.1 µM. 650,000 compounds, 0.13% hits. AID 1259310, 2017; in the data active = normalized activity above about 1.9%;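 also: purified mutant Fbw7 with reduced substrate affinity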
# TEAD-YAP block – TEAD-YAP interaction inhibition, primary screen, TEAD-YAP interaction inhibitor project, luminescence, HEK-TIYL cells. TEAD-Gal4/YAP UAS-luciferase luminescence. inhibition, % at 9.12 µM. 640,000 compounds, 1.4% hits; in the data active = inhibition above about 32%
# GPR151 activ – activators of human GPR151, primary screen, cell-based, PathHunter beta-arrestin, luminescence; G-protein coupled receptor 151 (Homo sapiens), Q8TDV0; PathHunter beta-arrestin GPR151 cells; activation, % at 11.2 µM; 650,000 compounds, 1% hits; in the data active = activation above about 4.9%
# MITF inh – MITF inhibitors, primary screen, biochemical, AlphaScreen, human | Microphthalmia-associated transcription factor (Homo sapiens), O75030 | AlphaScreen MITF homodimerization, bead proximity signal | inhibition, % at 2.6 µM | 650,000 compounds, 0.91% hits; in the data active = inhibition above about 50%
# Target sequence (O75030 whole entry, looked up): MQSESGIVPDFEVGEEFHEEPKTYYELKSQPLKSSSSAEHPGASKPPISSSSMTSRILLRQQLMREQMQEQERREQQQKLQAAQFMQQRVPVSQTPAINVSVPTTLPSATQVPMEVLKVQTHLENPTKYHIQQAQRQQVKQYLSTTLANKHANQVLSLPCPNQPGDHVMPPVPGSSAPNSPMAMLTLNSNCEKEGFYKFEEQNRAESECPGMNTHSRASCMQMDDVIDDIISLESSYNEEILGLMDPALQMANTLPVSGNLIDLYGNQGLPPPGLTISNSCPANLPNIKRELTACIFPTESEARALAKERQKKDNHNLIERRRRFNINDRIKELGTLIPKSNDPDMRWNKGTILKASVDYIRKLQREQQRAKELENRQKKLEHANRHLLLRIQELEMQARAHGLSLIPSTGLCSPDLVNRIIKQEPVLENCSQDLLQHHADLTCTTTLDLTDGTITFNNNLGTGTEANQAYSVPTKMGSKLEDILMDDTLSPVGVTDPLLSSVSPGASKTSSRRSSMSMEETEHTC
# MITF inh conf – MITF inhibitors, retest of hits, confirmation, biochemical, AlphaScreen, triplicate. shares compounds with MITF inh. AlphaScreen MITF homodimerization, biotin/His-MITF beads. inhibition, % at 2.6 µM. 4,700 compounds, 16% hits. AID 1259372, 2018;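 active = inhibition above a cutoff derived from the DMSO control wells, cut at about 28% in these data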;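 also: inhibitors lower the bead chemiluminescence by keeping MITF from dimerizing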
# AlphaScreen DR – AlphaScreen optical interference compounds, dose response, counter-screen, biochemical, HTS; shares compounds with MITF inh; AlphaScreen optical interference counterscreen, cell-free; IC50, µM; 480 compounds, 6% hits; call rule not given here
# AS interf ctr – AlphaScreen optical interference compounds, counter-screen for MITF inhibitor project, biochemical, triplicate. LysRS AlphaScreen counterscreen, signal interference. shares compounds with MITF inh. inhibition, % at 2.6 µM. 4,700 compounds, 7.6% hits;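 active = inhibition above a cutoff derived from the DMSO control wells, cut at about 30% in these data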
# A number is an active result; i = inactive; nt = no result shown. Most compounds without a hit are left out; they make up all but 3.4% or so of the library.
SMILES,FBW7 act,TEAD-YAP block,GPR151 activ,MITF inh,MITF inh conf,AS interf ctr,others
CC1(C)Cc2c(sc3nc(NNC(=O)c4ccccc4)[nH]c(=O)c23)CO1,i,i,i,73,i,i,
COc1ccc2oc(=O)c(-c3cn4cccnc4n3)cc2c1,i,i,i,71.8,i,i,
Cc1ccc2nc(N3CCC(NCCc4ccccc4F)CC3)nc(C)c2c1,i,i,i,72.6,i,i,
CCOc1ccc(NC(=O)C2=C(C)NC(=S)NC2c2ccc(OC)cc2OC)cc1 (stereo not given),i,i,i,i,nt,nt,
COc1cc(CN2CCN(Cc3ccccc3C(F)(F)F)CC2)cc(OC)c1OC,i,i,i,73,i,i,
COc1ccc(/C=C(/NC(=O)c2ccccc2)C(=O)Nc2ccc(F)cc2)cc1OC,i,i,i,67,i,i,
COc1cc(NC(=O)c2nn3c(c2Cl)NC(c2cccs2)CC3C(F)(F)F)cc([N+](=O)[O-])c1 (stereo not given),i,i,i,73.5,i,i,
C=CCOC(=O)COc1ccc2c(CC)cc(=O)oc2c1,i,i,i,76,i,i,
COc1cccc(C2=CC(c3ccccc3F)n3c(nc4ccccc43)N2)c1 (stereo not given),i,i,i,i,nt,nt,
O=S(=O)(Cc1ccc(Cl)cc1)N1CCN(Cc2ccccc2)CC1,i,i,i,i,nt,nt,
Cc1nc(-c2ccc(NC(=O)CCCc3ccccc3)cc2)cs1,i,i,i,i,nt,nt,
COc1ccc(Cn2ccn(Cc3c(F)cccc3Cl)c(=O)c2=O)cc1,i,i,i,i,nt,nt,
C=CCc1cc(OC)ccc1OCCNCCCOC,i,i,i,52,i,i,
COCCCNC(=O)CC1(CC(=O)O)CCCC1,i,i,i,i,nt,nt,
CC(=O)NC1(c2ccccc2F)CCN(C(=O)CCC(=O)O)CC1,i,i,i,76.5,i,i,
O=C(O)c1cccc(NC(=S)NC(=O)c2ccccc2I)c1,i,i,i,i,nt,nt,
COc1ccc(C(=O)N2CCN(Cc3ccc4ccccc4c3)CC2)cc1OC,i,38.3,i,69.9,i,i,
O=C(O)c1ccc(-n2cccc2/C=C2/NC(=O)N(c3ccc(Cl)cc3)C2=O)cc1,i,i,i,55.2,73.9,33.8,
CCN1CCN(S(=O)(=O)c2ccc3c(c2)SCC(=O)N3)CC1,i,i,i,i,nt,nt,
CCCCN(C)CCCNC(=O)CSCc1ccccc1Cl,i,i,i,76,i,i,
CCCCN(c1ccccc1)c1ncnc(N)c1[N+](=O)[O-],i,i,i,i,nt,nt,
O=[N+]([O-])c1ccc(S(=O)(=O)N2CCN(C3CCCC3)CC2)cc1,i,i,i,53,i,i,
COc1ccc(CN2CCN(C(=O)c3cccc(Cl)c3)CC2)c(OC)c1,i,i,i,54.1,i,i,
Cc1ccc(O)c(C2=Nc3ccccc3N=C(c3cccc(Br)c3)C2)c1,i,i,i,i,nt,nt,
CCOc1ccc(-n2cc(-c3ccccc3)c3c(NCc4ccc5c(c4)OCO5)ncnc32)cc1,i,i,i,i,nt,nt,
SMILES,FBW7 act,TEAD-YAP block,GPR151 activ,MITF inh,MITF inh conf,AS interf ctr,others
CCOC(=O)c1sc(NC(=O)c2nn3c(c2Cl)NC(c2cccs2)CC3C(F)(F)F)c(C(=O)OCC)c1C (stereo not given),i,i,i,68.1,i,i,
O=C1OC(c2ccccc2)=N/C1=C\c1cccc2ccccc12,i,i,i,i,nt,nt,
CCN(CC)CCCNC(=O)c1[nH]c(C)c(C(=O)NC2CCCCC2)c1C,i,i,i,90,i,i,
O=C(NNC(=S)NC1CCCCC1)C(=O)NNC(=S)NC1CCCCC1,i,i,i,62.2,i,i,
COc1ccc(CN2CCN(C(=O)c3cc(OC)c(OC)c(OC)c3)CC2)cc1Br,i,i,i,52,i,i,
COc1cccc(CNc2cccc(C)c2)c1OC,i,i,i,78,i,i,
O=C(CN1CCCC1)Nc1c2c(nc3c1CCC3)CCC2,i,i,i,76,i,i,
COCCN(Cc1cc2cc3c(cc2[nH]c1=O)OCO3)C(=O)c1ccc(F)cc1,i,i,i,i,nt,nt,
CCCC(=O)Nc1ccccc1C1(C)CC1,i,i,i,59.3,i,i,
Cc1ccc2nc(N(CCCn3ccnc3)C(=O)c3ccc(F)cc3)sc2c1,i,i,i,i,nt,nt,
COc1cc(CN2CCN(Cc3cccc(C)c3)CC2)cc(OC)c1O,i,i,i,i,nt,nt,
O=C(c1ccccc1)N1CCC(N2CCN(c3ccccc3)CC2)CC1,i,i,i,79.4,i,i,
COc1cccc(N2C(=O)/C(=C\c3ccc(OC)cc3OC)C(=O)NC2=S)c1,i,i,i,i,nt,nt,
O=C(N/N=C/c1ccc(C(F)(F)F)cc1)c1ccc(O)cc1O,i,i,i,69,i,i,
Cc1ccc2nc3c(nc2c1)-c1ccccc1C3=O,i,i,i,i,nt,nt,
COc1cc(Nc2cc(Nc3ccccc3C(N)=O)ccn2)cc(OC)c1OC,i,i,i,i,nt,nt,
COCCCNC(=O)/C(C#N)=C/c1cc(C)n(-c2ccc(C)cc2)c1C,i,i,i,i,nt,nt,
CCn1cc(C(=O)N2C[C@H](C(=O)OC)[C@@H](c3ccccc3F)C2)cn1,i,i,i,i,nt,nt,
Cc1cccc(C(=O)Nc2ccc(O)cc2C)c1,i,i,i,i,nt,nt,
O=C(CCC1CCCC1)N1CCC(N2CCN(c3ccccc3)CC2)CC1,i,i,i,55.2,i,i,
N#Cc1ccccc1NC(=O)COC(=O)c1cc[n+]([O-])cc1,i,i,i,i,nt,nt,
O=c1c(/C=N/c2ccccn2)c(C(F)(F)F)[nH]n1-c1ccccc1,i,i,i,i,nt,nt,
CC(=O)N(c1ccc2oc3c(c2c1)CCCC3)S(=O)(=O)c1ccc(C(=O)O)cc1,i,i,i,i,nt,nt,
CN1CCN(C(=O)CCC2(Cc3ccsc3)CCC(=O)N2)[C@@H](c2ccccc2)C1 (stereo not given in full),i,i,i,i,nt,nt,
Nc1nc(Nc2ccccc2)nc2nc[nH]c12,i,i,i,60,i,i,
COc1ccc(CN2CCN(C(=O)c3ccncc3)CC2)c(OC)c1OC,i,i,i,51,i,i,
O=C(NCc1ccco1)c1ccc(CS(=O)c2ccc(Br)cc2)o1 (stereo not given),i,i,i,77,i,i,
COc1ccc(C2C(C(=O)NCCN(C)C)c3ccccc3C(=O)N2C)cc1 (stereo not given),i,i,i,i,nt,nt,
CCCN1CCCc2cc(CCNS(C)(=O)=O)ccc21,i,i,i,51,i,i,
Cc1nn2c(nc(N3CCCCCC3)c3ccccc32)c1C=O,i,i,i,62,i,i,
